According to PubChem BioAssay (NCATS):
A number with no mark means an inactive call. Calls of active or inactive are those of the source. The call rests on the fitted dose curve; in most records, active means well fitted inhibition curve with a large enough effect; inconclusive means small, poorly fitted or top-dose-only effect; inactive means flat fitted curve, though single readings scatter.

Target: DNA polymerase III PolC-type (Bacillus subtilis (strain 168)) (UniProt P13267)
Experiment: qHTS Validation Assay for the Inhibitors of DNA Replication in Gram-Positive Bacteria (AID 485295);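 on activity change, negative = inhibition: reconstituted holoenzyme with PolC plus beta clamp SSB and primase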
Conditions: Gram-positive bacterial DNA replication assay; series mostly up to 57.1 µM; activity change, negative = inhibition: at the top concentration
Experimental: B Subtilis DNA polymerase III holoenzyme complex was assayed for DNA production by fluorescent detection of the double-stranded DNA product with PicoGreen dye. The holoenzyme complex was reconstituted from the following purified protein components: DNA Polymerase III, beta subunit processivity factor, SSB single-stranded DNA binding protein, and Primase. Single-stranded, circular M13Gori was used as a substrate with dNTPs and NTPs also supplied to the substrate reagent. Compounds from the NCGC collection were incubated with the holoenzyme mixture for […] at room temperature to allow binding to occur, and then the reaction was started by the addition of substrate. After 30 min incubation at room temperature, PicoGreen solution containing EDTA was added to stop the reaction and to visualize the double-stranded DNA produced. Reaction progress was measured in a ViewLux CCD imager in fluorescence intensity mode by using 480 nm excitation and 540 nm emission filter set.
1. Thaw screening compounds.
2. Label assay plates. Prepare pipette tips, reagent reservoirs, buffers and controls.
1. Thaw Enzymes, DNA template, Nucleotides and PicoGreen dye concentrate. Thawed enzymes are stable on ice for ~1
week. Other thawed components are stable indefinitely.
2. Prepare sufficient quantities of Enzyme, Substrate and PicoGreen Quench mixes (according to Table II). For the number of
compound plates being screened.
3. Ensure that the tip wash station reservoirs have clean water and turn on recirculating chiller so that the chilled deck position
1. Load 2 uL of EDTA controls (250 mM, Background, 100 % inhibition) and 2 uL of DMSO controls (Negative control, 0%
inhibition) in the screening plates (flat-bottomed black 384-well polypropylene, Greiner Bio-one).
2. Place Enzyme mix reservoir on the chiller position of the liquid handler deck. Make sure that chiller will maintain
temperature of Enzyme mix at 4degC. Substrate mix and PicoGreen Quench can be stored at room temp.
3. Program liquid handling robotics to dispense 18 uL of Enzyme mix into assay plates. Wash tips.
4. Aspirate and dispense 2 uL of compound from compound plates, mix and Incubate at room temperature for 10 minutes.
5. Aspirate 5 ul of Substrate mix, dispense into assay plates and mix by pipetting. Wash tips.
6. Incubate at room temperature (21 +/- 1 deg C) for 20 minutes.
7. Quench reactions by addition of 25 uL PicoGreen Quench mix and mix by pipetting (using HTS robotics or bulk reagent
dispenser such as a Multidrop or uFill). Keep plates in the dark or stacked until ready to read fluorescence.
8. Read fluorescence intensity of plates on plate reader using "Fluorescein (Ex 485 nm/ Em 535 nm, 0.1s)" setting.
Potency means the concentration at half of the fitted maximal effect.

DNA polymerase III PolC-type (Bacillus subtilis (strain 168)), sequence (P13267 whole entry, looked up): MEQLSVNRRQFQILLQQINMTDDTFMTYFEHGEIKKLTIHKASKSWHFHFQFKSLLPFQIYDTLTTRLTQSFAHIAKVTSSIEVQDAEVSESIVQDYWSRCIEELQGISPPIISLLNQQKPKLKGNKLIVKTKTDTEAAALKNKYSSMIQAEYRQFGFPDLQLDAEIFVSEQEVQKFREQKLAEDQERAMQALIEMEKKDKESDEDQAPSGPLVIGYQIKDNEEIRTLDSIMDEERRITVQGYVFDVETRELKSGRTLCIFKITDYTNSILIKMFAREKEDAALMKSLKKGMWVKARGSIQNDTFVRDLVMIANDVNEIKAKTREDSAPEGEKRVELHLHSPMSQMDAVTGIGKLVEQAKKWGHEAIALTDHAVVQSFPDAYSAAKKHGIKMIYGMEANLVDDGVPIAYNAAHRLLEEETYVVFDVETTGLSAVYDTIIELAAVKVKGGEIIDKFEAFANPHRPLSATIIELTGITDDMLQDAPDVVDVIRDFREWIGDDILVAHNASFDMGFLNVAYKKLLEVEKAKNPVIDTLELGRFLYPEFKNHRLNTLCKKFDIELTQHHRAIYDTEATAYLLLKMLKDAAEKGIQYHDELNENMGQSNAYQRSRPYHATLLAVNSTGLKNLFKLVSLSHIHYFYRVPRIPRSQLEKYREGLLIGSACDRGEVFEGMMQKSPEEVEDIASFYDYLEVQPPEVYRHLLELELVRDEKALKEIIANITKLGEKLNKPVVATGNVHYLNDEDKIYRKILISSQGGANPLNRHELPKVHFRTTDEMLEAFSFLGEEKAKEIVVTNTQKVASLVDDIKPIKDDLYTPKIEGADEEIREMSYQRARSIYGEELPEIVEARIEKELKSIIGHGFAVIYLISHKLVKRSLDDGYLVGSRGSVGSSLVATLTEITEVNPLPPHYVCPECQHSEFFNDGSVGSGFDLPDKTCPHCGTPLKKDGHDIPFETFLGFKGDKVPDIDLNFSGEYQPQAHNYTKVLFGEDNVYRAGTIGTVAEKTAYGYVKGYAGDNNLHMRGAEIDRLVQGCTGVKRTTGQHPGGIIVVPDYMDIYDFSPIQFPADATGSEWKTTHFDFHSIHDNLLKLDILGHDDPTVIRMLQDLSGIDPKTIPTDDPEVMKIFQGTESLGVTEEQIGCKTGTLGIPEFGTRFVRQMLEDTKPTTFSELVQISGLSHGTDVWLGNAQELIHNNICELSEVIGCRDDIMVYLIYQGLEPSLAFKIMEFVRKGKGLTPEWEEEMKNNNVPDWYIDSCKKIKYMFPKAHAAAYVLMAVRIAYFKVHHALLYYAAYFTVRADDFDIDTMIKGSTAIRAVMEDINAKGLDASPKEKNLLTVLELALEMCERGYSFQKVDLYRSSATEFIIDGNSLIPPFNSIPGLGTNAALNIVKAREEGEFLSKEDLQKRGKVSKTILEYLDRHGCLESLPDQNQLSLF

First: NC(=NCc1ccccc1)NC(=O)c1nc(Cl)c(N)nc1N
Second: Nc1nc(OCc2ccccc2)c2[nH]cnc2n1
The “activity change, negative = inhibition” value of the first is higher: -2.62% for the first, -5.08% for the second.

Going from O=c1ccc2ccc(O)c(O)c2o1 to COc1ccc2cc([C@H](C)C(=O)O)ccc2c1, the “activity change, negative = inhibition” value rises from -13.4% to -8.94%.

First: Nc1ccn([C@@H]2O[C@H](CO)[C@@H](O)C2O)c(=O)n1 (stereo partly specified)
Second: O=C1c2c(O)cc(O)cc2OC(c2ccc(O)c(O)c2)C1O (stereo unspecified)
The “activity change, negative = inhibition” value of the first is higher: -3.72% for the first, -15.7% for the second.

First: COc1cc2nc(N3CCN(C(=O)C4CCCO4)CC3)nc(N)c2cc1OC (stereo unspecified)
Second: COc1cc2c(cc1OC)C1CC(=O)C(CC(C)C)CN1CC2 (stereo unspecified)
The “activity change, negative = inhibition” value of the first is lower: 1.09% for the first, 6.81% for the second.

Going from Cc1cccc(C#Cc2ccccc2)n1 to O=C1c2ccccc2-c2n[nH]c3cccc1c23, the “activity change, negative = inhibition” value rises from -1.52% to -1.34%.

First: CC(=O)O[C@H]1C(=O)[C@@]2(C)C([C@H](OC(=O)c3ccccc3)[C@]3(O)C[C@H](OC(=O)[C@H](O)[C@@H](NC(=O)c4ccccc4)c4ccccc4)C(C)=C1C3(C)C)[C@]1(OC(C)=O)CO[C@@H]1C[C@@H]2O (stereo partly specified)
Second: OC(CN1CCN(c2cccc(Cl)c2)CC1)C(c1ccccc1)c1ccccc1 (stereo unspecified)
The “activity change, negative = inhibition” value of the first is lower: -14.1% for the first, -0.977% for the second.

Compared with Oc1ccc(-c2nc(-c3ccc(F)cc3)c(-c3ccncc3)[nH]2)cc1, Oc1ccc2ccccc2c1SSc1c(O)ccc2ccccc12 is lower in “activity change, negative = inhibition” value: -3.02% for the first, -17.6% for the second.

Compared with CNC[C@H](O)c1ccc(O)c(O)c1, O=C(CCc1ccc(O)cc1)c1c(O)cc(O)cc1O is lower in “activity change, negative = inhibition” value: -1.83% for the first, -4.22% for the second.

Going from O=C(O)c1cccnc1Nc1cccc(C(F)(F)F)c1 to Cc1c(OCC(F)(F)F)ccnc1CS(=O)c1nc2ccccc2[nH]1 (stereo unspecified), the “activity change, negative = inhibition” value rises from -0.885% to 2.66%.

Compared with CC(=O)N1CCN(c2ccc(OC[C@H]3CO[C@](Cn4ccnc4)(c4ccc(Cl)cc4Cl)O3)cc2)CC1, COc1ccccc1N1CCN(CCN(C(=O)C2CCCCC2)c2ccccn2)CC1 is higher in “activity change, negative = inhibition” value: 1.94% for the first, 3.13% for the second.

Compared with O=Nc1c(-c2c(O)[nH]c3cc(Br)ccc23)[nH]c2ccccc12, O=C1NC(=O)C(c2ccccc2[N+](=O)[O-])=C1Nc1ccc(O)c(Cl)c1 is lower in “activity change, negative = inhibition” value: -2.1% for the first, -9.8% for the second.

Going from NCCCCNCCCN to CCN(CC)C(=S)SSC(=S)N(CC)CC, the “activity change, negative = inhibition” value rises from -6.4% to -5.56%.

Compared with CC1(C)NC(=O)N(c2ccc([N+](=O)[O-])c(C(F)(F)F)c2)C1=O, CC1(C)C(=O)N(CCN2CCC(C(=O)c3ccc(F)cc3)CC2)c2ccccc21 is higher in “activity change, negative = inhibition” value: -4.8% for the first, -2.73% for the second.

Going from NNc1nncc2ccccc12 to O=C(c1ccccc1)c1ccc2n1CCC2C(=O)O (stereo unspecified), the “activity change, negative = inhibition” value rises from 2.03% to 9.06%.

Going from C[C@@H](N)C1CCC(C(=O)Nc2ccncc2)CC1 (stereo partly specified) to CCOC(=O)C(C)Oc1cccc2c(=O)n(CC(=O)Nc3ccc4c(c3)OCCO4)ccc12 (stereo unspecified), the “activity change, negative = inhibition” value rises from -2.95% to 4.13%.

First: O=c1cc(N2CCOCC2)oc2c(-c3ccccc3)cccc12
Second: CN(C)CCCC1(c2ccc(F)cc2)OCc2cc(C#N)ccc21 (stereo unspecified)
The “activity change, negative = inhibition” value of the first is lower: -11.3% for the first, -1.47% for the second.

With Nc1nc(N)c(N=O)c(OCC2CCCCC2)n1 the “activity change, negative = inhibition” value was 2.45%.

In the case of O=c1c(O)c(-c2cc(O)c(O)c(O)c2)oc2cc(O)cc(O)c12, the Potency is reported as 15 µM (active).
In the case of CC(C)c1ccc2c(c1)c(SC(C)(C)C)c(CC(C)(C)C(=O)O)n2Cc1ccc(Cl)cc1, the Potency is reported as 21.2 µM (active).
With O=c1c(O)c(-c2ccc(O)cc2O)oc2cc(O)cc(O)c12 the Potency was 18.9 µM (active).
